Reference: PubChem BioAssay (NCI)
Compounds without any hit were thinned out: in the full panel of roughly 83,000, 20% have a hit.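 Growth was measured after 48 h exposure to one concentration of compound in 96-well plates. Values under 10 count as active.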 Values without a mark were called inactive. Calls of active or inactive are those of the source.

What was measured:
Test in all cases: NCI-60 one-dose screen, 48 h (100 = growth as untreated, 0 = no growth, -100 = all killed)
DU-145 prostate = settings: 10 µM unless noted
K-562 leukemia = settings: 10 µM unless noted
MALME-3M melanoma = settings: 10 µM unless noted
MDA-MB-231 breast = settings: 10 µM unless noted
RXF 393 renal = settings: 10 µM unless noted
SF-268 CNS = settings: 10 µM unless noted
SF-295 CNS = settings: 10 µM unless noted
SF-539 CNS = settings: 10 µM unless noted
UACC-257 melanoma = settings: 10 µM
M14 melanoma = settings: 10 µM unless noted
HCT-15 colon = settings: 10 µM unless noted
HT29 colon = settings: 10 µM unless noted
SNB-75 CNS = settings: 10 µM unless noted
SNB-19 CNS = settings: 10 µM unless noted
U251 CNS = settings: 10 µM unless noted
PC-3 prostate = settings: 10 µM unless noted
SK-MEL-5 melanoma = settings: 10 µM unless noted
UACC-62 melanoma = settings: 10 µM unless noted
LOX IMVI melanoma = settings: 10 µM unless noted
SK-MEL-28 melanoma = settings: 10 µM unless noted

SMILES	growth (DU-145 prostate)	growth (K-562 leukemia)	growth (MALME-3M melanoma)	growth (MDA-MB-231 breast)	growth (RXF 393 renal)	growth (SF-268 CNS)	growth (SF-295 CNS)	growth (SF-539 CNS)	growth (UACC-257 melanoma)	growth (M14 melanoma)	growth (HCT-15 colon)	growth (HT29 colon)	growth (SNB-75 CNS)	growth (SNB-19 CNS)	growth (U251 CNS)	growth (PC-3 prostate)	growth (SK-MEL-5 melanoma)	growth (UACC-62 melanoma)	growth (LOX IMVI melanoma)	growth (SK-MEL-28 melanoma)
Nc1n[nH]c2cccc(C#Cc3cccc(NC(=O)c4cccc(OC(F)(F)F)c4)c3)c12	71.4%	7.22% (active)	2.17% (active)	17.7%	24.2%	50.9%	73.8%	6.63% (active)	63.1%	31%	41.3%	36.1%	47.7%	81.3%	59.3%	68.3%	80.9%	30.1%	16.9%	30.3%
COc1ccc(NS(=O)(=O)c2ccc(-c3cnc(C4CC4)o3)cc2)cc1Cl	24.1%	10.1%	50%	41.9%	0.101% (active)	66.1%	10.6%	13.3%	66.9%	21.1%	29.3%	10.6%	-2.75% (active)	43.8%	36%	25.2%	18.1%	34.1%	39.5%	66.9%
IP(CCCCCCCCCCSc1n(Cc2ccc3ccccc3c2)c(-c2ccccc2)c(-c2ccccc2)[n+]1Cc1ccc2ccccc2c1)(c1ccccc1)(c1ccccc1)c1ccccc1	-69.6% (active)	-46.4% (active)	-70.5% (active)	-63.7% (active)	-35.6% (active)	-54.6% (active)	-77.6% (active)	-66.7% (active)	-55.8% (active)	-61.2% (active)	-68.3% (active)	-59.4% (active)	-52.6% (active)	-84.8% (active)	-68.5% (active)	-80.4% (active)	-98.3% (active)	-73.6% (active)	-78.1% (active)	-83.7% (active)
O=C(NNc1nc2cc(F)c(F)cc2n2cccc12)c1cccnn1	24.3%	13.3%	17.8%	32.4%	40.1%	14%	8.56% (active)	0.368% (active)	5.44% (active)	11.2%	29.1%	29.5%	33.7%	22.6%	14.8%	33.7%	-36.8% (active)	10.5%	3.83% (active)	27.3%
Nc1nc(N)c2c(n1)NC(c1ccc(Cl)cc1)CC(c1ccc(Nc3nc(NCCO)nc(Nc4ccc(Cl)cc4)n3)cc1)=N2 (stereo not given)	0.35% (active)	-25.2% (active)	68.9%	53%	43.6%	51.4%	47.5%	83.4%	107%	34.5%	1.91% (active)	-21.8% (active)	77.9%	17.2%	-35.6% (active)	44.1%	48.4%	91.2%	-90% (active)	103%
CCOC(=O)c1c(NCC(=O)Nc2cccc([N+](=O)[O-])c2)sc2c1CCCC2	-15.2% (active)	3.3% (active)	-63.9% (active)	-44% (active)	-84.6% (active)	-42.2% (active)	-90.2% (active)	-55.6% (active)	-27% (active)	-85.2% (active)	-42.4% (active)	-71.5% (active)	-48.6% (active)	-17.3% (active)	-26.5% (active)	-34% (active)	-98.4% (active)	-90.3% (active)	-73% (active)	-80.2% (active)
C=C(C)[C@@H]1CC[C@]2(C(=O)ON)CC[C@]3(C)[C@H](CC[C@@H]4[C@@]5(C)C/C(=C/c6ccc(Br)cc6)C(=O)C(C)(C)[C@@H]5CC[C@]43C)[C@@H]12	79.2%	46.3%	83.2%	80.6%	78.4%	81.1%	74.9%	75.9%	81.1%	76%	57.8%	71.5%	104%	78.2%	70.8%	45.8%	86.1%	59.5%	69.7%	84.7%
Nc1nc(-c2cccc([N+](=O)[O-])c2)c(N=Nc2cccc(Cl)c2)s1	63.6%	30.1%	93.1%	47.3%	-11.4% (active)	41.4%	53%	55.2%	77.6%	37%	16.3%	40.7%	40.3%	73.9%	44.3%	37.6%	39.9%	32.9%	24.5%	75.6%
O=C(N/N=C\c1ccc(Cl)cc1)c1ccc2nc(-c3ccc(Br)cc3)[nH]c2c1	-1.02% (active)	2.78% (active)	-59% (active)	18.2%	-46.6% (active)	11.9%	-37.8% (active)	-5.56% (active)	3.89% (active)	-45.6% (active)	-25.2% (active)	-52% (active)	49.9%	5.18% (active)	-70.6% (active)	-23.7% (active)	22.2%	8.2% (active)	-80.5% (active)	-14.7% (active)
COc1cc(C2CC(c3ccc(Nc4nc(NCCO)nc(Nc5ccc(Cl)cc5)n4)cc3)=Nc3c(N)nc(N)nc3N2)cc(OC)c1OC (stereo not given)	65.7%	16.4%	85.7%	60.6%	45%	63%	77.6%	80.1%	92.1%	81.2%	54.2%	60.9%	91.4%	47.1%	38.7%	41.9%	53.4%	77.6%	53.1%	96.4%
CCc1ccc(NC(=O)N[C@@H](Cc2cc(F)cc(F)c2)C(=O)N[C@@H]2C(=O)N3CCC[C@H]3C(=O)N3CCO[C@H](C)[C@H]3C(=O)N[C@@H](CO)C(=O)N3C[C@H](C)C[C@H]3C(=O)O[C@H]2C)c(F)c1	26.4%	21.5%	40.8%	33.3%	-5.23% (active)	32.4%	12.6%	39.9%	12.9%	24%	15.8%	30.5%	20.3%	26.9%	29%	17.3%	-2.9% (active)	26.3%	20.4%	43.4%
C=CCn1c(SCC(=O)Nc2ccc(OC)cc2)nnc1-c1ccc(Cl)cc1	99.5%	89.6%	89.9%	85.3%	86.6%	90.6%	98.1%	94.8%	97.1%	96.3%	73.7%	105%	97.4%	91.7%	105%	95.1%	96.4%	81.5%	93.8%	92.5%
CN(C)CCn1c2ccc(N)cc2c2nc3ccccc3nc21	25.3%	13.7%	44.1%	32.7%	35.4%	43.4%	32.3%	21.3%	38.4%	35.9%	21.1%	21.3%	54.2%	32.1%	33.4%	38.6%	27%	35.2%	9.95% (active)	54.5%
CC(c1ccccc1)N1C(=O)/C(=C/c2csc(C#N)n2)SC1=S (stereo not given)	87.7%	40.8%	82.4%	90.1%	90.1%	101%	103%	93.4%	81.7%	78.4%	76.1%	106%	85.4%	93.7%	94.1%	90.5%	96.9%	85.4%	39.8%	93.5%
C[C@@H]1C[C@H]2C(=O)OCC(NC(=O)[C@H](Cc3cc(F)cc(F)c3)NC(=O)Nc3ccc(Cl)cc3F)C(=O)N3CCC[C@H]3C(=O)N3CCCC[C@H]3C(=O)N[C@@H](C)C(=O)N2C1 (stereo not given in full)	24.7%	19.3%	35.9%	27.3%	-12.6% (active)	29.8%	8.11% (active)	32.1%	17.2%	19%	11.1%	15.6%	46.8%	24.4%	28.8%	17.3%	-12.3% (active)	26.7%	4.29% (active)	39.7%
